# Data as given in ChEMBL document CHEMBL3988442, “University of Dundee, Small-Polar-MMV Screening Library” (2021).
# Screen size: about 48,000 compounds; about 13,000 (27%) showed an effect of 50% or more. The list shows a part of the results.
# Tested on: Wolbachia pipientis
# Assay: Anti-Wolbachia Cell-Based Screen
# Assay type: functional
# Set-up: scale not given: in the data most compounds retested in dose-response had high values
# Settings: 5 µM
row,SMILES,Percent Effect [%]
1,COc1ccccc1CN1CC[C@H](c2nnc(-c3cncn3C)o2)C1,-5.308
2,NC(=O)c1ccc(CNCC2CCN(CCO)CC2)cc1,2.18
3,Cc1c(C(=O)NCCC(=O)N2CCCC2)cccc1-c1ccccn1,102.1
4,CC(C)N(C)C(=O)c1ccc(Cl)c(NC(=O)C2CCC2)c1,2.877
5,Cc1nn2c(N3CCC(C(N)=O)CC3)cc(-c3ccccc3)nc2c1C,0.08495
6,Cc1n[nH]cc1CNC1(c2ccc(F)cc2)CCCC1,2.933
7,CCS(=O)(=O)c1ncc(CN(C)Cc2ccc(C)o2)n1CCOC,-4.34
8,Cn1cnc(C(=O)N2CC3(CCN(S(=O)(=O)c4ccccc4)C3)C2)c1,-0.5352
9,Cc1nc(C)c(CN(C)C2CCN(C(=O)OC(C)(C)C)CC2)s1,-6.792
10,CC1=C[C@@H](CN2CCCC2)[C@H](C(C)C)C[C@H]1Cc1nnc(C)o1,-4.134
11,COCCOc1ccccc1C(=O)N1CCCCC1c1nccs1 (stereo not drawn),1.225
12,CCc1nnc(N2C[C@@H](NC(C)=O)[C@H](c3ccc(C)o3)C2)s1,0.4936
13,CN1CCc2ncc(CNC(=O)c3cccn3C)n2CC1.O=C(O)C(F)(F)F,-7.758
14,CN(C)C(=O)C1(CCCc2ccccn2)CCN1Cc1nccn1C (stereo not drawn),105.4
15,Cc1nn(C)c(C)c1C1CCCN1Cc1nc(-c2ccccn2)no1 (stereo not drawn),93.92
16,CC(C)c1csc(C2CCCN(C(=O)c3ccc[nH]3)C2)n1 (stereo not drawn),7.741
17,Cc1nc(O)cc(C2CCCN(C(=O)CN(C)c3ccccc3)C2)n1 (stereo not drawn),1.624
18,Cc1ccc(CN(C)C(=O)CN2CCc3ccccc3C2)o1,87.7
19,O=C1CCCc2occ(C(=O)N3CCCC4(CCNC4)C3)c21 (stereo not drawn),-0.7654
20,COc1ccc2c(c1)CC(NCc1cccc(CO)c1)CC2 (stereo not drawn),-7.175
21,COc1ccc(CCC2CCCCN2)cc1OC (stereo not drawn),89.4
22,CCOc1ccc([C@@H]2N[C@H](c3nccs3)Cc3ccsc32)cc1OC,113.5
23,CC(C)(C)C(Cn1ccnc1)NC(=O)NCc1ccco1 (stereo not drawn),10.62
24,O=C(c1cccc2[nH]ncc12)N1CCCC1c1noc(C2CC2)n1 (stereo not drawn),-9.191
25,CC(C)c1nc(CNC2CCCN(c3cccnn3)C2)no1 (stereo not drawn),9.914
26,Cc1cnc(CCNC(Cc2ccncc2)C(F)(F)F)s1 (stereo not drawn),4.089

row,SMILES,Percent Effect [%]
1,CNC(=O)c1cc(NC(=O)NCC2CCS(=O)(=O)C2)ccc1OC (stereo not drawn),-3.737
2,Cc1nc(C2CCN(S(=O)(=O)c3ccc(Cl)cc3)CC2)n[nH]1,2.775
3,Cc1ccc(OCC2CCCN(Cc3ccc(CO)o3)C2)cc1 (stereo not drawn),-15.89
4,Cc1cc(C)nc(CCNC(=O)C(c2ccc(F)cc2)N(C)C)n1 (stereo not drawn),7.326
5,CNC(=O)c1nc(CN2CCOC(Cc3ccc(F)cc3)C2)no1 (stereo not drawn),-1.093
6,CNS(=O)(=O)c1ccc(CNC(=O)NCC2CCCO2)cc1 (stereo not drawn),-4.659
7,O=C1Nc2ccccc2NC12CCN(c1cccc(C(F)(F)F)n1)CC2,-10.36
8,Cc1cc2c(=O)n3c(nc2s1)CCN(Cc1cnc(C)n1C)CC3.Cl,108.4
9,Cc1ccc(CNC(=O)CC2C(=O)NCCN2Cc2ccccc2C)s1 (stereo not drawn),4.539
10,CCN(Cc1cccc(F)c1)Cn1nc(C)c2c(C)onc2c1=O,123.6
11,Cc1ccc(OCC(=O)NS(=O)(=O)c2cccnc2)cc1C,-7.985
12,Cc1ccc(CC(=O)N2CCC(Nc3ccc(C)nn3)CC2)cn1,105.9
13,COCCN1CCc2cc(C(=O)N(C)C)c(NC(C)C)nc2CC1.O=C(O)C(F)(F)F.O=C(O)C(F)(F)F,7.689
14,N#CC1(NC(=O)COc2cc(Cl)cc(Cl)c2)CCSC1 (stereo not drawn),-14.75
15,COc1ccc(F)c(CN2CCCC(O)(CNCc3ccon3)C2=O)c1 (stereo not drawn),-2.252
16,COC(=O)C(NC(=O)Nc1ccc(C(C)=O)cc1)C(C)C (stereo not drawn),123.5
17,CCN(CC)C(=O)[C@@H]1C[C@H](n2cc(-c3cccc(OC)c3)nn2)CN1,-3.277
18,FC(F)(F)C1CN(Cc2cnc3c(-c4ccccc4)cnn3c2)CCO1 (stereo not drawn),27.88
19,O=C(O)C(=O)O.c1cnc(-c2noc(C3CN(Cc4ccc5c(c4)CCO5)C3)n2)nc1,8.464
20,O=C(c1cnccn1)N1CCN2C[C@H](OCc3ccccn3)C[C@H]2C1,1.808
21,Cc1cncc(C2CCCN(C(=O)c3c[nH]c(=O)[nH]c3=O)C2)n1 (stereo not drawn),-6.344
22,CC(O)CN1CCN(C(=O)c2cn(-c3ccccc3Cl)nn2)CC1 (stereo not drawn),5.18
23,Cc1cccc2[nH]c(-c3cn(C4CCNCC4)nn3)nc12,-0.8234
24,CCc1nc(NS(=O)(=O)c2ccc(F)cc2C)no1,-5.54
25,C[C@@H]1CN(C(=O)CCc2cnn(C)c2)CC[C@@]1(O)C1CCOCC1,-4.294
26,Cc1ccc(NS(C)(=O)=O)c(C(=O)NCCC(=O)NC(C)C)c1,-8.186

row,SMILES,Percent Effect [%]
1,COCCCC(=O)Nc1cccnc1N1CCCCC1,0.2962
2,CNC(=O)C(C)(C)N1CCC[C@H]1C(=O)NCC1CC1,11.03
3,CN(C)Cc1cnc(C2CN(C(=O)c3ccccc3Cl)CCO2)[nH]1 (stereo not drawn),174.9
4,O=C(Nc1ccccc1CCc1ccccn1)NC1CCOCC1,-7.389
5,CS(=O)(=O)c1cc(Cl)cnc1C1CCN(C(=O)C2CCCO2)CC1 (stereo not drawn),120.4
6,Cc1ccc2cc(C(=O)NCCn3nc4ccccn4c3=O)[nH]c2c1,12.5
7,Cc1cccn2cc(CC(=O)N3CCCC(n4cncn4)C3)nc12 (stereo not drawn),3.172
8,CCOC(=O)[C@]12CCCN(Cc3cccs3)C[C@H]1CN(CC(C)C)C2.O=C(O)C(F)(F)F.O=C(O)C(F)(F)F,98.32
9,COc1ccc(F)c(NCC(C)(C)S(C)(=O)=O)c1,34.79
10,CCCSCC(=O)N1CCN(c2ccc(C)cc2)CC1C (stereo not drawn),-1.95
11,Cc1nc(N)sc1C(=O)N1CCC(C(O)Cc2ccccc2)CC1 (stereo not drawn),104.4
12,COc1c(CNCc2ccc(CN(C)C)cc2)c(C)nn1C,4.116
13,Cc1cnc(C(=O)N2CCN(C(=O)C(C)C)[C@@H]3CS(=O)(=O)C[C@@H]32)cn1,-9.288
14,N[C@@H](Cc1c[nH]cn1)C(=O)N1CCC(Oc2ccc(Cl)cc2)CC1,129.2
15,COc1cccc(CN(C)C(C)c2ccon2)c1OCCn1ccnc1 (stereo not drawn),6.714
16,CN1CCN(C2CCN(Cc3noc(C4CC4)n3)CC2)C1=O,10.17
17,CCc1nc(C2CCCN2CCc2ccccn2)no1 (stereo not drawn),17.85
18,Cc1cnn(C2CCCN(C(=O)c3sccc3C#N)C2)c1 (stereo not drawn),1.519
19,COc1cc(OC)cc(N2CCC(NCc3cc[nH]n3)C2)c1 (stereo not drawn),-8.563
20,CC(=O)N1N=C(c2ccco2)OC1C(=O)NCCc1ccc(O)cc1 (stereo not drawn),112.2
21,NCC1Cc2cc(-c3cncc(C(=O)N4CCCCC4)n3)cc(F)c2O1 (stereo not drawn),-1.954
22,COc1ccc(S(=O)(=O)N2C[C@H](OC)[C@]3(CCCO3)C2)cc1,124.9
23,Cc1c(C2CCCN(C(=O)c3ccncc3)C2)n2c(nc1=O)CCC2.Cl (stereo not drawn),99.59
24,Cc1cc(CNCC2(O)CCOCC2)ccc1Br,-3.743
25,CC(C)=CCC1(C(=O)O)CCCN(c2ccnc(C)n2)C1 (stereo not drawn),-9.118
26,Cc1ccc(F)c2c1CCCN2C(=O)c1cn(CC(=O)N(C)C)nn1,122.6

row,SMILES,Percent Effect [%]
1,O=C(CCNC(=O)c1ccc(Cl)cc1)NCc1nc(C2CC2)no1,-6.02
2,CC(=O)Nc1nc(C(=O)NCc2ccc(N3CCCCCC3)nc2)cs1,26.65
3,CCC(C)c1ccc(NC(=O)C2CCN(C(=O)N(C)C)CC2)cc1 (stereo not drawn),-1.822
4,CCn1nc2c(cc1=O)CN(Cc1nc(-c3ccsc3)no1)CC2,-2.212
5,O=C(O)C(F)(F)F.O=C(c1cscn1)N1CCc2ncnc(-c3cccnc3)c2CC1,99.58
6,CCNC(=O)NC(=O)CNC(C)(C)c1ccc2c(c1)OCCO2,126.2
7,CC(CS(C)(=O)=O)N(C(=O)Nc1ccc(F)cc1F)C1CC1 (stereo not drawn),2.637
8,Cn1cc(CN2CCC(F)(F)C3(CCN(c4ncccn4)C3)C2)cn1.O=C(O)C(F)(F)F.O=C(O)C(F)(F)F (stereo not drawn),111.9
9,CN(C)c1nccc(C2CN(S(C)(=O)=O)C2)n1,62.66
10,Cn1ncc(C(=O)O)c1C(=O)Nc1nc2ccc(Br)cc2s1,84.26
11,CCOc1cccc(NC(=O)Cc2cccc(O)c2)n1,-45.48
12,CS(=O)(=O)N1CCc2ccc(=O)n(CCN3CCCC3)c2CC1.O=C(O)C(F)(F)F,96.15
13,CC(CNC(=O)c1cccc(C#N)c1)N1CCc2ccccc21 (stereo not drawn),-2.298
14,COCC(=O)N1CCC2(C1)c1ccccc1S(=O)(=O)N2CC1CC1 (stereo not drawn),95.12
15,CN(Cc1nnc2n1CCC2)S(=O)(=O)c1cc(Br)ccc1Br,5.695
16,CN1CCc2ccc(NCc3cscn3)cc2C1=O,26.59
17,O=C(O)c1cnc(OCC2CC2)c(Cl)c1,-32.81
18,CCc1n[nH]c(C(=O)N2CCCC3(CN(C)C(=O)O3)C2)c1C (stereo not drawn),-7.274
19,CCn1c(CN2CCCN(C(=O)OC)CC2)nc2c(F)cccc21,-3.965
20,CS(=O)(=O)N1CCc2[nH]cnc2C12CCN(C(=O)c1ccc[nH]1)CC2,5.069
21,Cc1nc(CN2CCN(C(=O)c3scnc3C)CC2)cs1,142.4
22,O=S(=O)(Nc1cn[nH]c1)c1ccc(Br)c(F)c1,-16.59
23,COCCN1C[C@H]2CC[C@@H]1CN(Cc1nc3ccccc3n1C)C2,17.95
24,Cc1noc(C)c1NS(=O)(=O)c1cc(C(=O)O)cc(Cl)c1Cl,3.53
25,CCn1nc(C)cc1C(=O)NCc1nc(C)no1,111.2
